# Laboratory results taken from PubChem BioAssay (NCI).
# About 83,000 compounds went through this panel and 20% of them were active in at least one assay; those are over-represented in the sample as a whole.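 The endpoint reported here, percent growth, reads 100 for growth as untreated, 0 for no net growth and -100 for all cells dead.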 Values without a mark were called inactive. Calls of active or inactive are those of the source. The calls were made as follows: active = growth percent below 10; inactive = the rest.
# Columns and labels:
# Experiment in all cases: NCI-60 one-dose screen, 48 h (100 = growth as untreated, 0 = no growth, -100 = all killed)
# Settings in all cases: 10 µM unless noted
# NCI-H23 lung = system: NCI-H23 lung
# NCI-H226 lung = system: NCI-H226 lung
# NCI-H322M lung = system: NCI-H322M lung
# HOP-62 NSCLC = system: HOP-62 NSCLC
# NCI-H460 lung = system: NCI-H460 lung
# 786-0 renal = system: 786-0 renal
# MDA-MB-231 breast = system: MDA-MB-231 breast
# SF-268 CNS = system: SF-268 CNS
# SF-539 CNS = system: SF-539 CNS
# M14 melanoma = system: M14 melanoma
# PC-3 prostate = system: PC-3 prostate
# UACC-62 melanoma = system: UACC-62 melanoma
# SK-MEL-28 melanoma = system: SK-MEL-28 melanoma
# UO-31 renal = system: UO-31 renal
# OVCAR-5 ovarian = system: OVCAR-5 ovarian
# OVCAR-3 ovarian = system: OVCAR-3 ovarian
# NCI/ADR-RES ovarian = system: NCI/ADR-RES ovarian
# SW-620 colon = system: SW-620 colon
# MCF7 breast = system: MCF7 breast
# KM12 colon = system: KM12 colon
SMILES,growth (NCI-H23 lung),growth (NCI-H226 lung),growth (NCI-H322M lung),growth (HOP-62 NSCLC),growth (NCI-H460 lung),growth (786-0 renal),growth (MDA-MB-231 breast),growth (SF-268 CNS),growth (SF-539 CNS),growth (M14 melanoma),growth (PC-3 prostate),growth (UACC-62 melanoma),growth (SK-MEL-28 melanoma),growth (UO-31 renal),growth (OVCAR-5 ovarian),growth (OVCAR-3 ovarian),growth (NCI/ADR-RES ovarian),growth (SW-620 colon),growth (MCF7 breast),growth (KM12 colon)
CC(=O)Oc1ccc(Cl)cc1,94.2%,91.3%,106%,87.8%,101%,99.5%,95.8%,83.6%,89.1%,98.6%,91.3%,91.9%,89.5%,59%,88.7%,63.7%,99.1%,89.9%,87.4%,86.3%
CCC(/C=C(C)/C=C/C(=O)c1c(O)c(-c2ccc(O)cc2)c[nH]c1=O)CO (centres undefined),98.4%,106%,96%,98%,93.4%,87.6%,111%,45.1%,77.4%,104%,27.7%,99.8%,105%,67.9%,134%,41.8%,96.2%,100%,88.7%,47%
C=CC(O)CN1CC1CC (centres undefined),99%,105%,106%,101%,100%,107%,113%,106%,98%,96.5%,98.1%,92.6%,105%,86.3%,104%,111%,97.4%,92%,94.2%,106%
NC(=O)SCC(=O)Nc1ccc([As](=O)(O)O)cc1,86.1%,111%,123%,136%,101%,82.8%,90.8%,100%,83.8%,89.7%,77.8%,97.3%,101%,93.8%,125%,103%,86.4%,73.9%,75.3%,97.6%
CC(C)Nc1ccc(Nc2ccccc2)cc1,31.3%,51.1%,73.4%,35.3%,11%,51.8%,25.5%,32.8%,26.1%,47.7%,9.1% (active),65%,85.1%,83.1%,65.1%,7.43% (active),74.8%,33.8%,32%,27.6%
Nc1ccc(N)c2c1Oc1ccccc1O2,85.7%,84.5%,97.2%,95.5%,117%,93.2%,78.5%,105%,89.1%,101%,88%,98.6%,108%,134%,89%,99%,94.9%,102%,98%,97.3%
CCC(C)/C=C(C)/C=C/C(=O)c1c(O)c(-c2ccc(O)cc2)c[nH]c1=O (centres undefined),64.6%,91.5%,59.3%,60.8%,31.6%,49.7%,70%,33.3%,61.7%,79.1%,45%,48.8%,91%,35%,,40.7%,33.5%,39.6%,18.6%,40.6%
CO[C@@H](c1ccccc1Cl)[C@H](C)OC(N)=O,93.7%,96.4%,95.1%,96.1%,105%,98.7%,102%,97.4%,96.6%,89.9%,98.1%,93.1%,102%,85.7%,91.5%,111%,103%,100%,102%,109%
CNc1ccc(C(=O)CC(O)CCC(C)C2OC(=O)CC(O)CC(=O)CC(O)CC(O)CC(O)CC(O)CC3(O)CC(O)C(C(=O)OC)C(CC(O[C@@H]4O[C@H](C)[C@@H](O)[C@H](N)[C@@H]4O)/C=C/C=C/C=C/C=C/C=C/C=C/C=C/C2C)O3)cc1 (some centres undefined),-54.5% (active),-37.7% (active),1.05% (active),-25.9% (active),3.55% (active),-20.1% (active),-0.509% (active),-5.42% (active),72.4%,-47.5% (active),15%,3.05% (active),-89.1% (active),-58.6% (active),-9.42% (active),-15% (active),-35.9% (active),37%,8.58% (active),7.61% (active)
ClCCN(CCCl)c1ccc(C=NCCc2c[nH]c3ccccc23)cc1,71.7%,-10.5% (active),111%,73.1%,22.6%,63.4%,98.8%,72.2%,71.8%,91.6%,57%,56.9%,108%,60.6%,94.5%,93.3%,76.2%,84.4%,56%,101%
Nc1c(Br)cc2c3c(cccc13)-c1ccccc1-2,61.7%,89.3%,91.2%,82.9%,88.4%,94.9%,48.7%,87.7%,77.7%,58.5%,47.4%,81.2%,99.7%,42.4%,76.8%,64.4%,83.4%,90.4%,38.7%,57.4%
Oc1ccc2c3c1O[C@H]1c4[nH]c5ccccc5c4C[C@@]4(O)C(C2)N(CC2CC2)CC[C@]314,90.9%,94.4%,94.3%,95.9%,107%,95.2%,101%,93.2%,103%,98.6%,88.1%,102%,105%,69.9%,106%,89.1%,92.1%,99.9%,99.7%,90.7%
CC(C)N=C(NC(C)C)N1CC1,113%,108%,118%,108%,116%,116%,96.9%,108%,103%,128%,112%,105%,106%,113%,106%,109%,113%,110%,102%,110%
O=CC(Br)C(Br)c1ccccc1 (centres undefined),104%,97.7%,103%,107%,102%,106%,96.5%,95.7%,94%,91.8%,94.7%,87.4%,93.7%,74.1%,98%,33.3%,100%,19.5%,44.1%,96.1%
O=[As]c1ccc(C(=O)c2ccc(Oc3ccccc3)cc2)cc1 (centres undefined),-77.5% (active),-85.5% (active),-79.1% (active),-98.3% (active),-31.9% (active),-99.6% (active),-98.4% (active),-89.2% (active),-98.4% (active),-94.1% (active),-61.4% (active),-98.1% (active),-96.3% (active),-84.6% (active),-95.4% (active),-93.9% (active),-52.4% (active),-82.6% (active),-48.6% (active),-87.2% (active)
CC(C)CCC1(CCO)C(=O)NC(=S)NC1=O,110%,105%,105%,105%,109%,110%,104%,95.1%,125%,103%,87.8%,97.3%,116%,84.1%,99.5%,108%,114%,105%,109%,104%
